VP16 counter = VP16 counterscreen qHTS for inhibitors of ROR gamma transcriptional activity. Drosophila S2 Gal4-VP16 UAS-luciferase, luminescence, 20 h. 310,000 tested, 3.5% active. Potency, µM (top dose mostly 53.6 µM), inactives show top-dose activity, negative = inhibition, actives largely listed as inhibitors. AID 2546, 2010;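 also: Gal4-VP16 expression switched on by copper sulfate through the metallothionein promoter; potency is read from the fitted curve at half-maximal effect; nearly all actives have a fitted effect of over 50% in size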
RORg inh = qHTS for inhibitors of ROR gamma transcriptional activity; Drosophila S2 Gal4-RORgamma UAS-luciferase reporter, 20 h; Potency, µM (doses to about 53.6 µM), for the others: at the highest dose activity change, negative = inhibition, actives largely listed as inhibitors; 310,000 tested, 5.4% active; AID 2551, 2010; also: potency is read from the fitted curve at half-maximal effect; nearly all actives have a fitted effect of over 60% in size
Target sequence (P51450 whole entry, looked up, the tested form may be a part): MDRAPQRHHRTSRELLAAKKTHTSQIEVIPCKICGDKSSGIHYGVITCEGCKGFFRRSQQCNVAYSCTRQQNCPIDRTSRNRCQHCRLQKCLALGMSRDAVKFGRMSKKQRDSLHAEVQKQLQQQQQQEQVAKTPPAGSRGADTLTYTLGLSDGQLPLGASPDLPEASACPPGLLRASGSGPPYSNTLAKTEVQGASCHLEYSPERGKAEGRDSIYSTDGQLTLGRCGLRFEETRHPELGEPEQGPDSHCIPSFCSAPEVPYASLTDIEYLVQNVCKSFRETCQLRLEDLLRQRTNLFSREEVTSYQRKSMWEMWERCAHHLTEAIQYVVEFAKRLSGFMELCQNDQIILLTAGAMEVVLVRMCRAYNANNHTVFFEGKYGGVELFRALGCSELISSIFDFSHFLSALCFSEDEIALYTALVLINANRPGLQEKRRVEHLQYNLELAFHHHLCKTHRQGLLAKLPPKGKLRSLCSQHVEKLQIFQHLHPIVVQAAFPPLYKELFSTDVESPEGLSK
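Drosophila S2 cells stably expressing Gal4-DBD/mouse RORγ fusion under metallothionein promoter plus UAS-luciferase; compound 1 h, then 700 uM CuSO4 induction for 20 h at ambient temperature; inhibition read as reduced luminescence.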
FBPA coupling cs = qHTS Assay for Inhibitors of Fructose-1,6-bisphosphate Aldolase from Giardia Lamblia: Coupling assay counterscreen; coupling enzyme system counterscreen, AmpLite Red fluorescence; activity change, negative = inhibition, % at 58.2 µM, hits read low; 290,000 tested, 0.67% active; in the data active = activity change below about -30%
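Activity here indicates interference with the coupling reaction, not aldolase inhibition. Compounds at 57.5 uM final met coupling enzymes for 10 min at RT; substrate and AmpLite Red detection followed, with a 525/598 nm fluorescence read after 20 min.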
TSHR antag = Antagonists of the Thyroid Stimulating Hormone Receptor: HTS campaign; TSHR-expressing cells, TSH-stimulated cAMP HTRF, 2 h; active compounds read low; activity change, negative = inhibition, % at 11.5 µM; Thyrotropin receptor (Homo sapiens), P16473; AID 504810, 2011; 330,000 tested, 0.2% active;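 active = activity change below a set negative limit, meaning inhibition stronger than a set level, cut at about -70% in these data; inconclusive = activity change between two set negative limits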
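TSHR-expressing cells, 200/well, pre-treated with compound, then stimulated with EC80 TSH (4nM final) for 2 hours at 37 deg C. cAMP measured by competitive HTRF: anti-cAMP cryptate antibody in lysis buffer plus cAMP-d2, read after 30 minutes at room temperature.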
ELG1 repair inh = qHTS screen for small molecules that inhibit ELG1-dependent DNA repair in human embryonic kidney (HEK293T) cells expressing luciferase-tagged ELG1. HEK293T ELG1-luciferase reporter, luminescence, 16 h; DNA damage induced by 5-fluorouridine. Potency, µM (highest dose often 46.1 µM), without a hit: top-dose activity change, negative = inhibition, actives largely listed as inhibitors. 330,000 tested, 2.3% active. AID 504467, 2011; also: potency is read from the fitted curve at half-maximal effect; nearly all actives have a fitted effect of over 55% in size
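HEK293T cells expressing luciferase-tagged ELG1 (2,000/well) received 5-Fluorouridine plus compound or DMSO for 16 hr at 37 °C. Luciferase was read by ONE-Glo luminescence after 30 min at room temperature.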
* = called active by the depositor; ? = inconclusive; . = no result given; [ ] = remark or other dose. Hits are enriched below; roughly 8% of the tested compounds scored in any of these assays. Unless noted, calls follow the shape of the dose curve; as a rule, active = well fitted curve in the direction sought with a large enough effect; inconclusive = small, poorly fitted or top-dose-only effect, or another doubt; inactive = no such curve, though single readings can be large; an effect the other way counts as inactive or inconclusive. % is scaled to controls: 0 for no effect and ±100 for the full control effect.

SMILES | VP16 counter | RORg inh | FBPA coupling cs | TSHR antag | ELG1 repair inh
CCCCC1=NN(C(=O)c2ccncc2)C(O)(C(F)(F)F)C1 (stereo not given) | ? | -14.9% | 4.1 | -12.6 | -18.3%
O=Cc1ccc(Cl)cc1 | 4.7% | -5.0% | . | . | .
CN(CC(=O)NCC1CCCCC1)CC(=O)Nc1ccc(F)cc1 | . | . | . | 18.6 | 3.1%
C=CCSc1nc2ccccc2n1C(=O)/C=C/c1cc(OC)c(OC)c(OC)c1 | 5.01µM* | 3.55µM* | 7.3 | -8.1 | ?
CC(C)C[C@@H](CC(=O)N[C@H](CC(=O)N[C@@H]1CCNC[C@H]1C(=O)N[C@H](CC(=O)N[C@@H](CCC(=O)O)CC(=O)O)Cc1ccccc1)C(C)C)NC(=O)[C@@H]1CCCC[C@H]1N | -1.0% | 23.4% | 1.3 | . | .
Cc1ccc(C(=O)Nc2cc(C)c(OCC(=O)N3CCOCC3)c(C)c2)cc1 | 10µM* | 14.1µM* | -0.1 | -0.3 | ?
O=C(CNC(=O)c1ccccc1Cl)c1ccccc1 | -25.0% | 8.91µM* | 0.0 | -4.6 | ?
COc1ccc2nc(NC(=S)NC(=O)c3ccco3)sc2c1 | ? | 1.12µM* | 2.7 | -11.9 | ?
Cc1cc(C(=O)CCl)c(C)n1Cc1ccco1 | 17.8µM* | 7.94µM* | -0.9 | 15.5 | ?
COc1ccccc1OCCC(=O)NNC(=O)c1ccccc1F | . | . | . | 22.4 | 12.1%
CCc1cc(SC#N)cc(CC)c1NC(=O)CCl | 20µM* | ? | 2.2 | -3.3 | ?
CC(=O)c1c(O)c(C)c(O)c2c1OC1=CC(=O)C(C(C)=O)C(=O)[C@@]12C (stereo not given in full) | 0.4% | -2.3% | 16.1 | -13.4 | -8.2%
COc1cc2c(cc1OC)C1=C(C#N)CN(C3CCCCC3)CN1CC2 | 3.7% | 6.2% | -2.4 | 2.6 | ?
CC(C)(C)N=Cc1c(O)ccc2oc3c(c12)CCCC3 | -12.0% | -36.0% | 0.7 | -5.8 | ?
CC1(C)CC(=O)c2c(O)cc(OCC(=O)Nc3ccc(S(N)(=O)=O)cc3)cc2O1 | -14.4% | -1.4% | 2.5 | 15.0 | ?
COc1ccc(NC(=S)Nc2ccc(OCc3ccccc3)cc2)c(OC)c1 | 7.08µM* | 7.08µM* | 2.4 | -0.5 | -14.3%
CC1C=CCC2C(=O)N(c3cccc(C(=O)Nc4ccc(Br)cc4)c3)C(=O)C12 (stereo not given) | -2.7% | ? | 1.4 | -16.4 | -26.1%
COc1ccc(C2=C(C)CC(C)(C)NC2=O)cc1OC | -8.9% | 5.5% | 3.6 | -5.2 | -3.1%
COc1ccccc1NC(=S)N(Cc1ccco1)Cc1cc2cc(C)cc(C)c2[nH]c1=O | 2.7% | -7.9% | -0.8 | 2.4 | 11.6µM*
CC[C@]12c3[nH]c4ccc(Cl)cc4c3CCN1C(=O)[C@@H](CC(=O)NCCC1=CCCCC1)C[C@@H]2C(=O)N1CCN(C(=O)c2ccco2)CC1 | . | . | . | -3.3 | 16.4µM*
COc1ccc(/C(C)=N\Nc2nc(-c3ccc(Cl)cc3)cc(C(F)(F)F)n2)cc1OC | ? | -2.7% | -3.3 | 56.1 | 8.2µM*
CCOc1ccc(CNC(=O)C2CCN(c3nnc(C)c4c(C)n(-c5ccc(C)cc5)nc34)CC2)cc1 | ? | ? | -0.9 | -4.5 | -9.5%
CCCCN(CC)CCNC(=S)Nc1ccc2nc(N3CCN(C)CC3)cc(C)c2c1 | -9.6% | -34.8% | 0.2 | -27.7 | -6.5%
CC(C)Oc1cccc(C(=O)N/N=C/c2coc3ccccc3c2=O)c1 | -8.6% | ? | . | 2.2 | -9.9%
O=C(N/N=C/c1cccc([N+](=O)[O-])c1O)c1cccs1 | 0.794µM* | 1.12µM* | 1.9 | -1.2 | -9.1%
SMILES | VP16 counter | RORg inh | FBPA coupling cs | TSHR antag | ELG1 repair inh
CCOC(c1cc(OC)cc([N+](=O)[O-])c1OC)C(C)C(OC)[C@@H](C)/C=C/CC(=O)OC (stereo not given in full) | -9.7%[10 µM] | -10.8%[10 µM] | 1.3 | . | .
Cc1[nH]n(-c2ccccc2)c(=O)c1/C=N\NC(=O)C1COc2ccccc2O1 (stereo not given) | 1.12µM* | 0.794µM* | 2.0 | 20.7 | ?
Cc1ccccc1OCC(=O)Nc1ccc(S(=O)(=O)N2CCCC2)cc1 | . | . | . | -2.6 | -17.5%
COc1ccc(-c2noc(CCC(=O)N3CCN(c4ccc(F)cc4)CC3)n2)cc1 | . | . | . | 9.3 | 19.7%
CCOc1ccc(S(=O)(=O)NCc2ccccc2Cl)cc1C(N)=O | -26.4% | ? | -36.8* | 11.2 | -7.3%
Nc1c(C(=O)NC2CC2)sc2nc3c(c(-c4ccco4)c12)CC/C3=C/c1ccco1 | -22.5% | -20.1% | -34.7* | -3.1 | 6.0%
CC1CC(NNC(=O)c2ccccc2)=Nc2ccccc2N1C (stereo not given) | 5.01µM* | 1.78µM* | 4.4 | 21.2 | -14.5%
O=C(NCc1ccc(-c2nc3ccccc3s2)cc1)c1ccco1 | -16.0% | 4.0% | -3.7 | 11.8 | ?
CC1CCN(C(=S)NC(=O)c2ccccc2)CC1 | 4.47µM* | 2.82µM* | 1.8 | -0.3 | -8.0%
Cc1cccc(COC(=O)CCCNC(=O)c2ccc(Cl)cc2)c1 | . | . | . | -12.2 | 20.9%
COc1cccc(N2C(=O)Nc3ccc(Br)cc3C2(O)C(=O)NCCN(C)C)c1 (stereo not given) | -0.5% | 13.8% | 1.3 | 23.1 | -0.4%
CCOC(=O)C1=C(COC(=O)/C=C/c2ccc(OC)cc2)NC(=O)NC1C (stereo not given) | . | . | . | -12.0 | ?
CC(=O)c1sc(Nc2nc3ccc(F)cc3s2)nc1C | 11.2µM* | 3.16µM* | -3.6 | -14.2 | ?
COc1ccc(Cn2ccc(=O)c(Cc3c(Cl)cccc3Cl)c2C)cc1 | 15.8µM* | 15.8µM* | 10.8 | 16.2 | -17.2%
CCOc1ccc(NC(=O)C(=O)NCCN2CCN(S(=O)(=O)c3ccccc3)CC2)cc1 | -10.0% | 11.3% | 4.0 | 12.7 | 0.2%
CCCC[C@@H](C)/C=C(C)/C=C(\C)C(=O)NC1=C[C@@](O)(/C=C/C=C/C=C/C(=O)NC2=C(O)CCC2=O)[C@@H]2O[C@@H]2C1=O | 1.26µM* | 0.447µM* | 1.1 | . | .

Screens (PubChem)
